Z-score data for 15 compounds are collected here from PubChem BioAssay.

The source made the active and inactive calls.

A short description of assay [1]: compound effects on lung adenocarcinoma cell viability – A549, calcein-AM fluorescence, 48 h, basal, profiling panel (AID 1162). The conditions noted are these: higher = more signal.
Assay [2] in a line: compound effects on differentiated 3T3-L1 adipocyte viability – cell-based, 3T3-L1 adipocytes, calcein-AM fluorescence, 48 h, basal, profiling panel (AID 1163). The conditions noted are these: 3T3-L1 adipocytes viability, higher = more signal.
Assay [3] in a line: compound effects on hepatocellular carcinoma cell viability – HepG2, calcein-AM fluorescence, 48 h, basal, profiling panel (AID 1164). The conditions noted are these: higher = more signal.
A short description of assay [4]: compound effects on multiple myeloma cell viability – MM1S, calcein-AM fluorescence, 48 h, basal, profiling panel (AID 1165). As to conditions: higher = more signal.
A short description of assay [5]: calcein-AM signal in unstimulated myeloma cells – cell-based, calcein-AM fluorescence, 48 h, PK04 Diversity Set, profiling panel (AID 1166).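 Also: cells grown under basal conditions without added stimulus.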 As to conditions: RPMI8226 myeloma viability, higher = more signal.
Assay [6] can be described thus: JC-1 mitochondrial signal, unstimulated HepG2 cells – cell-based, JC-1 fluorescence, 24 h, 100 nL compound, profiling panel (AID 1167). As to conditions: HepG2 mitochondrial potential, higher = more signal.
Assay [7] is described as follows: JC-1 mitochondrial signal, unstimulated adipocytes – cell-based, JC-1 fluorescence, 3T3-L1 adipocytes, 24 h, 100 nL compound, profiling panel (AID 1168). As to conditions: JC-1 mitochondrial fluorescence, higher = more signal, called active from +8 up or from −8 down.
Assay [8] in a line: JC-1 mitochondrial signal, unstimulated myeloma cells – cell-based, JC-1 fluorescence, RPMI8226, 24 h, 100 nL compound, profiling panel (AID 1169). The conditions noted are these: JC-1 mitochondrial potential fluorescence, higher = more signal.
Assay [9] in a line: JC-1 mitochondrial signal, unstimulated MM1S myeloma – cell-based, JC-1 fluorescence, 24 h, 100 nL compound, profiling panel (AID 1170). The conditions noted are these: MM1S mitochondrial potential, higher = more signal.
Assay [10] can be described thus: resazurin metabolic signal in A549 cells – cell-based, resazurin fluorescence, 24 h, PK04 Diversity Set, profiling panel (AID 1171). The conditions noted are these: A549 viability, higher = more signal, called active from +8 up or from −8 down. (In general: Resazurin is reduced to fluorescent resorufin, in cell work by metabolically active cells.)
Also: test concentration not given here.

For `O=C1OCCC=C[C@H]2OC34C=CCN(Cn5nnc6ccccc65)C(=O)[C@H]3N(CCCCCCO)C(=O)[C@@H]4C12` (stereo not given in full), the z-score in assay [1] is 0.16; in assay [2] it was -0.808; in assay [3] it was -0.381; in [4], 1.78; in [5] it was -0.264; in assay [6] it was 0.515. Further, the z-score in assay [7] was 0.256 (inactive); in assay [8], -0.137; in [9] it was -0.5; in assay [10], -0.356 (inactive).
As to `COC(=O)[C@@]1(Cc2ccc(OC)cc2)[C@H]2c3cc(C(=O)N4CCCC4)n(Cc4c(-c5ccccc5)noc4C)c3C[C@H]2CN1C(=O)c1ccccc1`, the z-score was -0.893 in assay [1]; -0.451 in [2]; -0.176 in assay [3]; -2.72 in assay [4]; -4.68 in [5]; 0.128 in assay [6]. Further, the z-score is -0.732 (inactive) in [7], -0.774 in assay [8], -1.52 in [9] and 0.356 (inactive) in assay [10].
As for `COC(=O)[C@@]1(Cc2ccccc2)[C@H]2c3cc(C(=O)N(C)C)n(CCc4ccc(O)c(OC)c4)c3C[C@H]2CN1C(=O)c1ccccc1`, the z-score was 0.0634 in [1]; -0.121 in assay [2]; 0.343 in assay [3]; -1.32 in assay [4]; -0.0242 in assay [5]; -0.533 in [6]. The z-score in [7] is -0.9 (inactive); in assay [8] it was -0.665; in assay [9], -0.241; in assay [10], 0.641 (inactive).
With `COCCOC(=O)N1C(=O)[C@@]2(c3cc(C#Cc4ccc(OC)cc4)ccc31)[C@H](C(=O)Nc1nc3ccccc3s1)[C@H]1C(=O)O[C@H](c3ccccc3)[C@H](c3ccccc3)N1[C@@H]2c1ccc(O)cc1`, the z-score in [1] was 0.373; in [2], 1.31; in assay [3], -0.375; in [4] it was -1.18; in assay [5], -1; in assay [6], -2.78. Moreover, the z-score in assay [7] was 1.1 (inactive); in [8], -0.544; in assay [9], -0.766; in assay [10], 0.0344 (inactive).
Consider `CN(C)C(=O)[C@@]1(CCS(=O)(=O)c2ccccc2)N=C(c2ccc(OCCCO)cc2)O[C@H]1c1ccccc1`, for which the z-score in assay [1] was 0.0979; in assay [2], 0.171; in assay [3], 0.568; in [4], -0.215; in [5], -2.01; in assay [6], -0.104. The z-score in assay [7] was -0.268 (inactive); in assay [8], 0.331; in [9], 0.0134; in assay [10], -0.124 (inactive).
In the case of `C=CCN1Cc2ccccc2[C@H]2OC(c3ccc(OCCCO)cc3)=N[C@@]2(CC=C)C1=O`, the z-score in assay [1] was -0.391; in assay [2], 0.659; in [3], -0.121; in assay [4], -1.7; in assay [5] it was -2.4; in [6] it was 2.11. The z-score was 0.661 (inactive) in [7], -0.807 in [8], -1.01 in [9] and -1.18 (inactive) in assay [10].
For the compound `[N-]=[N+]=Nc1ccccc1[C@H]1OC(c2ccc(OCCCO)cc2)=N[C@@]1(CCS(=O)(=O)c1ccccc1)C(=O)NCCN1CCOCC1`, the z-score in [1] was 0.101; in [2], -0.223; in assay [3] it was 0.0355; in assay [4] it was -0.387; in assay [5], -0.161; in assay [6], 0.816. Moreover, the z-score in assay [7] was -0.374 (inactive); in assay [8], 0.184; in assay [9], -0.691; in [10], 1.22 (inactive).
With `NC(N)=NCCCn1cc(CNC(=O)[C@@H](N)Cc2ccccc2)nn1`, the z-score was -0.531 in [1]; -0.637 in assay [2]; -0.948 in [3]; -0.0334 in assay [4]; -1.23 in [5]; -0.868 in assay [6]. The z-score is -0.283 (inactive) in [7], 0.714 in assay [8], 0.225 in assay [9] and -0.414 (inactive) in assay [10].
For the compound `CCCCN1CC=CC23O[C@@H]4/C=C\CCC(C)OC(=O)C4[C@H]2C(=O)N(C(CO)C(C)C)[C@@H]3C1=O` (stereo not given in full), the z-score is 0.0282 in assay [1]; -0.21 in assay [2]; 0.519 in [3]; 1.61 in [4]; -0.773 in [5]; -0.403 in [6]. For the same compound, the z-score in assay [7] was -1.27 (inactive); in assay [8], 0.0795; in [9], -0.676; in assay [10], -0.0227 (inactive).
`COc1cc2c(cc1OC)CN(C(=O)[C@@H]1[C@H]3C(=O)O[C@H](c4ccccc4)[C@H](c4ccccc4)N3[C@H](c3ccc(OCCO)cc3)[C@@]13C(=O)Nc1ccc(C#CC4(O)CCCCCC4)cc13)CC2`: the z-score is 2.93 in assay [1]; 1.72 in assay [2]; 0.988 in assay [3]; -0.0788 in assay [4]; 0.792 in assay [5]; -0.555 in assay [6]. Besides, the z-score in [7] is 0.601 (inactive); in assay [8], -0.831; in assay [9], -1.3; in assay [10] it was 0.36 (inactive).
Consider `CCOC(=O)C[C@H]1[C@H](OC(=O)c2ccc(C(=O)c3ccccc3)cc2)[C@@H](NC(=O)Cc2ccc(OC)cc2)c2cc(OCCCO)ccc2N1C(=O)c1ccccc1`, for which the z-score in assay [1] was 0.0281; in assay [2], -0.005; in assay [3], 0.544; in assay [4], -0.272; in [5] it was -0.399; in assay [6], 0.425. Besides, the z-score is -0.386 (inactive) in [7], 0.428 in assay [8], -0.107 in assay [9] and 0.69 (inactive) in [10].
As for `C=C[C@@H](OC)[C@H](OC(=O)Nc1ccc(SC)cc1)c1ccc(O)c(F)c1`, the z-score in assay [1] was -0.247; in assay [2] it was -0.19; in assay [3], -0.419; in assay [4], -1.4; in assay [5], -0.515; in assay [6], -2.52. Moreover, the z-score in assay [7] was 1.47 (inactive); in assay [8], -0.362; in assay [9] it was -0.317; in assay [10] it was -0.637 (inactive).
Take `C=C(/C(=C/C[C@@H](OC(C)=O)c1cccc(OCCO)c1)c1cc(C(=O)OC)ccc1OC)C(C)C`: the z-score in assay [1] is -0.0413; in assay [2], 0.0983; in [3], -0.159; in [4] it was -0.881; in assay [5], -0.264; in assay [6] it was 1.86. Besides, the z-score in [7] is -0.789 (inactive); in [8] it was 0.373; in assay [9] it was -0.682; in assay [10], 2.17 (inactive).
On to `COC(=O)[C@@]1(Cc2ccc(F)cc2)[C@H]2c3cc(C(=O)N4CCCC4)n(CCc4ccc(O)c(O)c4)c3C[C@H]2CN1C(=O)c1ccccc1`, for which the z-score in assay [1] is 0.863; in assay [2] it was -0.0428; in [3], 0.609; in [4], -3.48; in assay [5], -4.2; in [6], 0.54. Besides, the z-score is -0.461 (inactive) in assay [7], -0.788 in assay [8], -1.59 in assay [9] and 0.0195 (inactive) in assay [10].
In the case of `O=C1NC(=O)C2C1C=CC(C(O)CCc1ccccc1)N2Nc1ccc(Cl)cc1Cl` (stereo not given), the z-score in assay [1] is -0.308; in [2], -0.217; in assay [3] it was -0.588; in assay [4], -2.19; in assay [5], -1.19; in assay [6] it was -2.19. Also, the z-score in assay [7] is -1.75 (inactive); in assay [8], -0.236; in assay [9] it was -0.0222; in assay [10] it was -0.768 (inactive).
